Assay outcomes: PubChem, Broad Institute
The list is not random: actives were taken first. Their share in the collection is about 2.9%.
Vif imaging: blocks HIV Vif function; inhibition, % at 7.49 µM; hit rate 0.35% among 340,000; HEK293T cells, Vif self-association by quenched fluorescence, imaging, 24 h; in the data active means inhibition above about 50%, passing the limit was not always enough; inconclusive means no clear call, values can overlap the other calls; inactive means below about 31%
Wnt act: activators of Wnt/beta-catenin signaling | hit rate 1.2% among 300,000 | Wnt/beta-catenin reporter cell assay, activator, plate reader | activation, % at 9.35 µM; in the data active means activation above about 30%, passing the limit was not always enough; inconclusive means no clear call, values can overlap the other calls;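 further: 0% = neutral control wells and 100% = positive control wells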
Glyco luc inh: blocks N-linked glycosylation in D54 reporter cells. D54 ERlucT glycosylation luciferase reporter, 24 h; percent of 100 nM tunicamycin response. reporter increase, % at 12.5 µM. hit rate 0.23% among 360,000. AID 588692;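 active means mean luciferase reporter signal, scaled so untreated is 0 and the glycosylation-blocking control 100, at or above a set limit in every replicate; inconclusive means mean reaches the limit but not every replicate does; inactive means mean below the limit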;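 further: luciferase carries N-glycosylation sites so blocking glycosylation raises the light; 0% = median of neutral control wells and 100% = median of 100 nM tunicamycin wells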
esBAF inh: SWI/SNF esBAF complex inhibition; mouse ES cells, Bmi1-luciferase knock-in reporter, 24 h; 100% = twice the neutral-well signal; reporter increase, % at 12.5 µM; hit rate 2% among 350,000; in the data active means activation above about 40%; inconclusive means no clear call, values can overlap the other calls;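 further: 0% = median of the plate's neutral control wells and 100% = double that signal; a rise in the Bmi1 reporter signal indicates esBAF inhibition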
MITF TRPM1 HTS: MITF TRPM1 promoter activation in melanoma cells. SK-MEL-5 TRPM1-promoter luciferase, 24 h; % of positive control, neutral wells = 0. hit rate 0.75% among 300,000. activation, % at 12.5 µM. AID 588334;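 active means mean activation of at least 80% with every replicate also reaching 80%; inconclusive means mean reaches 80% but some replicate falls short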;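 further: 0% = neutral control wells and 100% = parthenolide positive control wells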
PvdQ acylase: P. aeruginosa PvdQ acylase inhibition. purified PvdQ acylase, fluorescence plate reader. inhibition, % at 10 µM. hit rate 0.063% among 340,000. AID 488965; in the data active means inhibition above about 30%, passing the limit was not always enough; inconclusive means no clear call, values can overlap the other calls;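 further: 0% = vehicle neutral wells and 100% = reference inhibitor wells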
* hit, by the source's call; i = inactive; ? = inconclusive; · = no result shown.

SMILES	Vif imaging	Wnt act	Glyco luc inh	esBAF inh	MITF TRPM1 HTS	PvdQ acylase
O=C(Nc1ccc(F)cc1)Nc1ccccc1F	-0.6	-5.0	-3.4	74.4*	54.9	0.4
CCOc1cccc2cc(-c3csc(NC(=O)CCC(=O)NCCN4CCCCC4C)n3)c(=O)oc12 (stereo not given)	-1.0	-1.2	-8.1	13.5	109.9*	-9.7
C/C(=N\NC(=O)c1ccc2c(c1)OCO2)c1ccc2c(c1)OCO2	0.2	18.1	-1.1	52.1*	17.8	-20.7
O=C(Nc1cccc(/C=C/c2ccccn2)c1)c1ccc(-n2cncn2)c([N+](=O)[O-])c1	13.7	1.7	-1.1	44.5*	-8.5	-13.1
COc1ccc(-c2cn(Cc3ccc(C(N)=O)cc3)c(-c3ccncc3)n2)cc1	7.2	47.0*	1.2	76.5*	106.1*	5.2
CCOc1cc(C(=O)NC(=S)Nc2nc(C)cc(C)n2)cc(OCC)c1OCC	·	-2.0	3.0	-3.2	-2.8	-11.1
COCCNC(=O)/C(C#N)=C/c1cc(C)n(C2CCCCC2)c1C	-6.6	12.1	-10.9	·	90.6*	-6.3
CCCCc1nc2cc(C(=O)N3CCCCC3CC(=O)OCC)ccc2o1 (stereo not given)	-8.7	9.8	-1.5	55.6*	31.1	-18.7
COc1ccc(S(=O)(=O)N(C)C[C@@H]2Oc3c(NS(=O)(=O)c4cn(C)cn4)cccc3C(=O)N([C@H](C)CO)C[C@@H]2C)cc1	·	·	·	6.1	·	·
COc1ccccc1OCC(=O)Nc1nc(C)c(C)s1	19.8	35.5*	-9.1	29.7	85.3*	-12.9
COc1ccc(C(=O)NCc2ccncc2)cc1OC	0.9	-2.2	1.5	·	-36.2	0.7
C/C(O)=C(\C#N)c1nc2ccccc2[nH]1	51.1*	·	3.5	-11.5	4.1	-5.7
Cc1ccc(N2CCN(c3ccc(NCc4nc5ccccc5n4C)cc3)CC2)cc1	2.4	0.5	-2.1	·	1.3	-2.5
CCS(=O)(=O)Nc1ccc2c(c1)C(=O)N(C)C[C@H](OC)[C@H](C)CN(C(=O)NC(C)C)[C@@H](C)CO2	·	·	·	-0.4	·	·
Nc1nc2n[nH]nc2c(=O)[nH]1	?	-2.8	-8.1	103.3*	-62.7	-18.5
CC(C)c1ccc(/C=N/NC(=O)c2c(Cl)cnn2C)cc1	-1.2	·	-6.2	·	93.3*	-12.8
COCC(=O)Nc1ccc2c(c1)C(=O)N(C)C[C@@H](OC)[C@H](C)CN(C(=O)Cc1cccnc1)[C@H](C)CO2	·	·	·	-1.6	·	·
C[C@@H]1CCCCO[C@@H](CN(C)C(=O)Cc2ccccc2)[C@H](C)CN([C@@H](C)CO)C(=O)c2cc(NC(=O)Nc3ccccc3)ccc2O1	·	·	·	4.3	·	·
C(=Cc1c[nH]c2ccccc12)c1nccc2ccccc12	i	41.8*	-17.4	-42.9	27.8	-2.7
Cc1ccc(NC(=O)c2ccccn2)c(Br)c1	-2.8	36.7*	-8.1	·	33.2	-14.3
c1cncc(-c2nc3ccccc3s2)c1	4.7	?	1.5	?	85.1*	13.3
COc1ccc(CN(C)C[C@H]2Oc3ccc(NC(=O)C4CC4)cc3C(=O)N([C@@H](C)CO)C[C@H]2C)cc1	·	·	·	2.7	·	·
O=C(O)c1ccc(N/N=C/c2cccc(F)c2)cc1	1.0	·	-14.2	·	17.4	-5.5
COC(=O)c1ccc2c(=O)n(CC3CCCO3)c(SCC(=O)Nc3ccccc3OC)nc2c1 (stereo not given)	-3.1	-3.8	-0.5	15.6	·	-6.8
CCn1c(=NC(=O)c2cccc(N3C(=O)CCC3=O)c2)sc2c(C)ccc(OC)c21	0.5	-0.5	2.7	·	20.5	-4.7
SMILES	Vif imaging	Wnt act	Glyco luc inh	esBAF inh	MITF TRPM1 HTS	PvdQ acylase
O=C(/C=C/c1ccccc1Cl)NCCc1ccccc1	-13.4	-2.1	-2.1	55.3*	87.2*	-15.2
COc1ccc(OCc2cc(C(=O)N(C)Cc3cc(C4CC4)n[nH]3)no2)c(Cl)c1	0.0	18.1	1.2	68.2*	90.3*	-15.9
CC(C)(C)C1CCc2c(C(=O)N/N=C/c3cccs3)csc2C1 (stereo not given)	-2.7	18.7	-0.1	35.4	124.4*	-10.2
Cc1ccc(N2CC(C(=O)NC3CC3)CC2=O)cc1Cl (stereo not given)	36.5	-0.8	1.9	-8.2	-7.8	-7.3
C[C@H]1CN([C@@H](C)CO)C(=O)c2cc(C#CCc3ccccc3)cnc2O[C@@H]1CN(C)CC1CCCC1	·	·	·	-6.7	·	·
O=C(c1cc(-c2cccc(O)c2)on1)N1CCOCC1	4.5	44.9*	-11.2	2.1	·	-9.2
COc1ccc(S(=O)(=O)Nc2ccc3c(c2)C(=O)N([C@H](C)CO)C[C@H](C)[C@@H](CN(C)Cc2ccc4c(c2)OCO4)OCCCC[C@@H](C)O3)cc1	·	·	·	-5.1	·	·
C[C@H](O)C#Cc1cnc2c(c1)C(=O)N([C@H](C)CO)C[C@@H](C)[C@H](CN(C)C(=O)c1ccccc1F)O2	·	·	·	1.8	·	·
O=C(COC(=O)c1ccccc1Cl)NC1CCCCCC1	12.6	-3.7	3.2	69.4*	56.0	-4.0
CN1[C@@H]2c3ccc(-c4ccc(F)cc4)c(=O)n3C[C@H]1[C@H](CO)[C@H]2C(=O)NC1CCCCC1	·	·	·	-3.1	·	·
CCOC(=O)C1(Cc2cccc(OC)c2)CCCN(C(=O)c2cc(C)[nH]n2)C1 (stereo not given)	-0.5	11.3	-2.0	·	52.1	-17.6
COc1ccc(/C=C/C(=O)c2ccccc2)c(OC)c1	4.0	61.1*	-1.7	·	54.4	-12.0
Cc1nc2ccc(NC(=O)c3ccc4ccccc4n3)cc2s1	-1.2	25.1	3.9	·	67.8	6.2
N#C/C(=C\N1CCOCC1)c1ccccc1	-5.1	-3.4	-1.5	·	6.1	10.0
Cc1cccc(N/C=C/C(=O)c2ccc(Cl)cc2)c1	7.1	49.1*	-7.1	41.4	71.6	-9.9
O=C(Nc1ccccc1-c1ccccc1)c1ccc(=O)[nH]n1	-0.5	-1.5	3.0	43.5*	56.0	-5.8
COc1ccc(C(=O)NCCN(C)C)c2nc3ccccc3cc12	13.1	-2.5	54.3*	·	·	-20.3
COc1ccc(CN(C)C[C@@H]2OCCCC[C@H](C)Oc3ccc(NS(=O)(=O)c4cccs4)cc3C(=O)N([C@@H](C)CO)C[C@H]2C)cc1	·	·	·	-7.0	·	·
Cc1cc(/C=C2\C(=N)N3N=CSC3=NC2=O)c(C)n1Cc1ccccc1	14.1	35.6*	-1.0	38.1	21.5	6.0
CC(=O)c1cccc(-c2ccnc3c2CC(C(=O)NCc2ccccc2)O3)c1 (stereo not given)	35.0	·	19.6	-25.0	·	·
O=C(C[C@H]1C=C[C@H](NC(=O)C2CCC2)[C@@H](CO)O1)NCC1CC1	·	·	·	-4.1	·	·
COc1cccc2nc3c(C(=O)NCCN(C)C)cccc3cc12	-34.0	2.1	48.6*	·	·	-12.1
C[C@H](CO)N1C[C@H](C)[C@@H](CN(C)S(=O)(=O)c2ccccc2F)Oc2ncc(C#Cc3ccccc3)cc2C1=O	·	·	·	7.3	·	·
